A selection follows.
VCAM1 TNFa pot = enhances TNF alpha induced VCAM1 expression in HUVEC. HUVEC TNFa-stimulated VCAM-1 immunofluorescence, high-content imaging; scaled per plate to unstimulated/TNFa-only wells. activation, % at 2 µM. 93,000 compounds, 0.19% hits;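 active means activation above the screen mean plus 3 SD, with well images confirming the hit on visual review, cut at about 28% in these data, passing the limit was not always enough; inconclusive means activation above that limit but images do not confirm it; inactive means activation not above that limit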;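 further: signal is the number of cytoplasmic VCAM-1 stained grains per positive cell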
VCAM1 pot confirm = potentiators of TNFa-induced VCAM1 expression, confirmation, imaging, HUVEC, triplicate retest. shares compounds with VCAM1 TNFa pot. HUVEC TNFa-stimulated VCAM-1 immunofluorescence imaging. activation, % at 2 µM. 230 tested, under 10 active. AID 1034;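 active means activation above 30% in triplicate retests at 2 µM, then confirmed by visual review of the well images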
Hits are given with their value; i = inactive; ? = inconclusive.

SMILES	VCAM1 TNFa pot	others
Cc1ccc(OCc2nnc(SCC(=O)N3CCOCC3)n2C)cc1	i
Cc1cnc(C(=O)Nc2ccc(-n3cnnn3)cc2)cn1	i
Cc1n[nH]c(=S)n1/N=C/c1ccccc1OCc1ccc(Cl)cc1	i
CNc1nc(OCCNC(=O)Nc2ccccc2)nc(N2CCOCC2)n1	i
CC(C)C(=O)Nc1nc2c(ncn2C2CC(O)C(CO)O2)c(=O)[nH]1 (centres undefined)	30.1	VCAM1 pot confirm=i
CCOc1ccc(-c2nc(C#N)c(NC3CC3)o2)cc1	i
COc1cccc(-c2cc(C(=O)Nc3cc(C)nn3-c3ccccc3)no2)c1	i
Cc1nccn1CC(O)COc1ccccc1 (centres undefined)	i
O=C(CN1C(=O)NC2(CCCCCCC2)C1=O)N1CCOCC1	i
CC(=O)N(Cc1ccccc1)c1ncc2c(n1)c(=O)c(C#N)c1ccccn12	i
CC1CCCN(CC(=O)Nc2ccc(S(=O)(=O)NC3CCCCC3)cc2)C1 (centres undefined)	i
CC1(C)N=C(/C=N/O)CN1O	i
COC(=O)C(CCSC)NC(=O)CNS(=O)(=O)c1ccc(Cl)cc1 (centres undefined)	i
Cc1ccc(Sc2ncccc2COC(=O)Nc2ccccc2)cc1	i
CCc1c(C)sc(NC(=O)CC#N)c1C#N	i
COc1ccc(S(=O)(=O)N2CCN(Cc3cccc(Cl)c3)CC2)cc1	?	VCAM1 pot confirm=i
CC(C)[C@H](NC(=O)OC(C)(C)C)c1nnc(SCc2cccc(F)c2)o1	i
CC(C)OC(=O)c1c(-c2ccc(C(C)C)cc2)csc1NC(=O)C1CCCO1 (centres undefined)	i
NC(=O)c1oc2ccccc2c1NC(=O)CN1CCCCC1	i
CCOC(=O)c1ccc(NC(=O)CSc2nnc(COc3ccccc3)n2C)cc1	i
COc1cccc(Nc2nc(=O)[nH]nc2C)c1	i
COc1cccc(S(=O)(=O)N2CCN(c3ccccc3F)CC2)c1	i
Cc1nccn1CC(O)COC1CCCCC1 (centres undefined)	?	VCAM1 pot confirm=i
COc1ccc(CN(C(=O)CNC(=O)c2ccco2)C(C(=O)NC2CCCC2)c2ccco2)cc1 (centres undefined)	i
CCOc1ccc(S(=O)(=O)N(CC(=O)N/N=C/c2cccs2)c2ccc(C)cc2)cc1	i
SMILES	VCAM1 TNFa pot	others
CC1=CC(C)(C(Cl)Cl)C(C)=CC1=O (centres undefined)	i
CCOC(=O)c1ccc(-n2[nH]c(-c3ccccc3)cc2=O)cc1	i
COc1ccccc1-c1cn(S(=O)(=O)c2ccc(C)cc2)nc1N	i
O=C(Nc1ccc(-c2cc3ccccc3oc2=O)c(Cl)c1)c1cccnc1	i
Cc1ccc(-n2c(SCc3cc(=O)n4ccsc4n3)nnc2-c2cccnc2)c(C)c1	i
CCn1cc([N+](=O)[O-])c(C(=O)N2N=C3/C(=C/c4cccs4)CCCC3C2c2cccs2)n1 (centres undefined)	i
CCOc1ccc(C2/C(=C(/O)c3ccc(OC)cc3)C(=O)C(=O)N2c2cc(C)on2)cc1OC (centres undefined)	57.6	VCAM1 pot confirm=i
O=C(CSc1nnc2c3cc(F)ccc3nc(-c3ccccc3)n12)N1CCOCC1	i
CCOC(=O)Cc1nnc(NC(=O)CSc2nnc3c4ccccc4n(C)c3n2)s1	i
CCCSC1=C(C#N)C(c2cccnc2)C(C(=O)OCC)=C(c2ccccc2)N1 (centres undefined)	i
O=C(NC1CCSC1=O)c1cccc(C(=O)NC2CCSC2=O)c1 (centres undefined)	i
CC1CCCC(N2CCN(C(=O)c3cccc(F)c3)CC2)C1 (centres undefined)	i
O=C(CN1CCCCCC1)Nc1ccc(Br)cc1	33.6	VCAM1 pot confirm=i
Cc1c(C(=O)O)sc2nc3n(c(=O)c12)CCC(C)CC3 (centres undefined)	i
O=S(=O)(NCc1cc(-c2ccccc2Cl)no1)c1ccc(Cl)cc1	i
COC(=O)c1nnn(CC(=O)Nc2cccc(Cl)c2)c1C(=O)OC	i
Cc1ccc(S(=O)(=O)c2cc3c(=O)n4ccccc4nc3n(Cc3ccco3)c2=N)cc1	i
Cc1ccccc1CSCCNC(=O)CCSc1ccccc1	i
c1cncc(-c2nc(-c3ccc4c(c3)OCO4)cs2)c1	i
Cc1ccc(S(=O)(=O)NC(=O)NCc2ccc(Cl)cc2)cc1	i
N=c1nc(SCCC(=O)O)ss1	i
COc1cccc(C2C(C(C)=O)=C(O)C(=O)N2CCc2c[nH]c3ccccc23)c1 (centres undefined)	i
CCOC(=O)Cc1csc(NC(=O)COc2ccccc2OCC)n1	i
CCC(C)NC(=O)C1CCN(S(=O)(=O)CC)CC1 (centres undefined)	i
Cc1cc(C)cc(C(=O)N2CCC(C(N)=O)CC2)c1	i
SMILES	VCAM1 TNFa pot	others
O=c1c2ccccc2nc(/C=C/c2ccc([N+](=O)[O-])o2)n1CCCO	i
COc1cc(/C=C(/C#N)C(=O)NCCc2c[nH]c3ccccc23)ccc1OCc1ccccc1F	i
Cc1ccc(N2CCN(C(=O)N3CCCC3)CC2)cc1C	i
C=CCc1ccc(OCc2ccc(C(=O)OC)o2)c(OC)c1	i
O=C(NCCN1CCOCC1)Nc1ccc(Cl)cc1Cl	i
O=C(c1ccccc1)c1cc2ccccc2o1	i
Cc1cc(SCC(N)=O)nc(SCC(=O)c2ccccc2)n1	i
CCCNS(=O)(=O)c1ccc(NC(=O)c2ccccn2)cc1	i
O=C(c1cn(-c2ccccc2)nc1-c1cccs1)N1CCN(c2ccccn2)CC1	i
CC(C)COC(=O)n1c(SCC(=O)N(C)C)nc2ccccc21	i
c1nc(N2CCOCC2)c2sc3nc(N4CCOCC4)c4c(c3c2n1)CCCC4	i
CC(C)(C)OC(=O)N1CC(O)CC1C(=O)OCC(=O)c1ccccc1 (centres undefined)	i
COc1cccc(CNC(=O)C2CCCN(c3nn4c(=O)cc(C)nc4s3)C2)c1OC (centres undefined)	i
COc1ccc2oc(=O)c(C(C)=O)cc2c1	i
CCOC(=O)Cn1c(C)nc2ccccc21	i
N#Cc1c(NC(=O)CCC(=O)O)sc2c1CCCC2	?	VCAM1 pot confirm=i
Cc1ccc(-c2nnn(CC(=O)N(Cc3ccco3)C(C(=O)NC3CCCC3)c3cccs3)n2)o1 (centres undefined)	i
CSc1n[nH]c(NCc2cccs2)n1	i
Cc1nc2ccccc2n1CC(=O)NCc1ccccc1	i
CCOC(=O)c1cc2cc3ccccc3cc2[nH]1	i
COc1ccc(NC(=O)C2CC2)cc1NS(=O)(=O)c1ccc(F)cc1	i
Cc1cc(C)c2c(N)c(C(=O)N3CCN(c4ncccn4)CC3)sc2n1	i
c1ccc(CC2CCN(c3nc(N4CCOCC4)nc(N4CCOCC4)n3)CC2)cc1	i
COC(=O)C(CC(C)C)NC(=O)c1ccc(F)cc1 (centres undefined)	i
Cc1ccc(CCN2CC(C(=O)NCCCOC(C)C)CC2=O)cc1 (centres undefined)	i
SMILES	VCAM1 TNFa pot	others
OC1(c2cccc(C(F)(F)F)c2)CCN(c2ncnc3c2[nH]c2ccc(F)cc23)CC1	i
O=C(N/N=C/c1cc2c(cc1Cl)OCO2)c1ccccn1	i
CCOc1ccccc1C(=O)N1CCC(n2nnc3cc(C(F)(F)F)ccc32)CC1	i
c1ccc(-c2cc(N3CCCCCC3)n[nH]2)cc1	i
COc1cccc(-c2cc(N)nn2C(=O)Nc2ccc(Cl)cc2)c1	i
COc1ccc(CCC(=O)NCCc2cn3c(C)csc3n2)cc1	i
